PubChem BioAssay AID1159580 (chemical genetic matrix, 2015)
Out of some 5,500 compounds screened, about 2,000 (36%) were called active. Not shown: some 18% with an inconclusive outcome. Cut-off read from the data, not from the text of the source: active = normalized growth mostly below about 0.91 (no sharp cut-off); inconclusive = no clear call, values can overlap the other calls; inactive = mostly above about 0.92. This is one part of the list.

Test: chemical genetic growth profiling, strain panel (AID 1159580);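 note: tested at 20 µM; growth read once vehicle control cultures reached saturation at 30 °C; 1 = growth at the plate median or of vehicle wells; lower values mean less growth of the strain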
Conditions: S. cerevisiae deletion strains, growth OD
[1] = locus YAL013W, strain DEP1, hits give low values
[2] = locus YAL040C, strain CLN3, hits give low values
[3] = locus YCL061C, strain MRC1 (second series), hits give low values
[4] = locus YDR150W, strain NUM1, hits give low values
[5] = locus YDR363W, strain ESC2, hits give low values
[6] = locus YER002W, strain NOP16, hits give low values
[7] = locus YJR075W, strain HOC1, hits give low values
[8] = locus YMR307W, strain GAS1, hits give low values
[9] = locus YNL175C, strain NOP13, hits give low values
[10] = locus YNL197C, strain WHI3, hits give low values
[11] = locus YNL224C, strain SQS1, hits give low values
[12] = locus YOR083W, strain WHI5 (second series), hits give low values

Measured: normalized growth

CC(=O)[C@@]1(O)CC[C@H]2[C@@H]3CCC4=CC(=O)CC[C@]4(C)[C@H]3CC[C@@]21C
inactive: [1] 0.961 | [2] 0.947 | [3] 0.985 | [4] 1 | [5] 0.996 | [6] 0.967 | locus YGR078C, strain PAC10, hits give low values 0.975 | locus YGR229C, strain SMI1, hits give low values 1.01 | [7] 0.984 | [8] 0.979 | [9] 0.97 | [10] 0.966 | [11] 0.957 | [12] 1.03

C[C@]12CCC(=O)C=C1CC[C@@H]1[C@@H]2CC[C@@]2(C)[C@H]1CC[C@]2(O)C(=O)CO
inactive: [1] 1.02 | [2] 1 | [3] 0.994 | [4] 0.994 | [5] 0.948 | [6] 0.98 | [7] 1 | [8] 1.01 | locus YNL153C, strain GIM3, hits give low values 0.938 | [9] 0.969 | [10] 0.975 | [11] 0.992 | [12] 0.966 | locus YPL241C, strain CIN2, hits give low values 1
